We go through eight compounds from ChEMBL document CHEMBL3988442, “University of Dundee, Small-Polar-MMV Screening Library” (2021).

What all share (parameters): scale not given: direction of the effect not stated beside the values
The target of assay [1] is Protein translocase subunit SecA (Escherichia coli (strain K12)) (UniProt P10408). The assay can be described thus: Assay to Identify E. coli SecA ATPase Inhibitors. Format: functional. To be noted: 30 µM.
Assay [2] concerns the target T1, Ubiquitin-activating enzyme e1, putative (Leishmania donovani (strain BPK282A1)) (UniProt E9BSI1).
T1 sequence (whole entry): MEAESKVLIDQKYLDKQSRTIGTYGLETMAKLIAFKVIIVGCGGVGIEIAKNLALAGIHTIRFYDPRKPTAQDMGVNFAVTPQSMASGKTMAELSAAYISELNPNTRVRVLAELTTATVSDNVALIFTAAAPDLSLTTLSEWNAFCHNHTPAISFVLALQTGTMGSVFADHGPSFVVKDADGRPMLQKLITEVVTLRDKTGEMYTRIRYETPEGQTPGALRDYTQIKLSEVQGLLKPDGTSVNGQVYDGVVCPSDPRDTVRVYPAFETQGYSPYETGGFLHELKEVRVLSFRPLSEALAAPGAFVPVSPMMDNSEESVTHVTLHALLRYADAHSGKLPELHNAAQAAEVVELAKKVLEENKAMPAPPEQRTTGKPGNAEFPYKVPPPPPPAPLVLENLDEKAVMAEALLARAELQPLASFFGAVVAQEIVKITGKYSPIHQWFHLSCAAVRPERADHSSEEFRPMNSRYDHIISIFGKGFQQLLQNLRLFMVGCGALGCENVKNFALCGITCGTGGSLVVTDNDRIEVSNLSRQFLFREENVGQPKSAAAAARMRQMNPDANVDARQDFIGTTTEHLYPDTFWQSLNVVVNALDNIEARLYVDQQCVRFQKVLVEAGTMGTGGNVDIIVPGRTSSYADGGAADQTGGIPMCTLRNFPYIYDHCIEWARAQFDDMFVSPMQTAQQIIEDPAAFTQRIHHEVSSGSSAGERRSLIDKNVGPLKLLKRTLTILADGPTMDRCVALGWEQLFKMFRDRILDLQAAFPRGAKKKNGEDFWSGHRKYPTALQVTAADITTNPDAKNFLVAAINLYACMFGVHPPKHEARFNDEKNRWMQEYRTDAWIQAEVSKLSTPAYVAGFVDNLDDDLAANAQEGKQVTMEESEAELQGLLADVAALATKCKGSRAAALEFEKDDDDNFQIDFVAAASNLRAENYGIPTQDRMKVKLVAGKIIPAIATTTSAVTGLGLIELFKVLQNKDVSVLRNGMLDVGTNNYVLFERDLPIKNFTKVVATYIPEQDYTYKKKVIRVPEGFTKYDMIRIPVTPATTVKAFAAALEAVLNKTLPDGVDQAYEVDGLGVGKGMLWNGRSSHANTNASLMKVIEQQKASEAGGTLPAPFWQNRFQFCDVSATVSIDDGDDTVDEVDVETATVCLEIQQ
As to the kind of experiment: Leishmania donovani Ubiquitin Activating Enzyme (LdE1). Format: functional. To be noted: 30 µM.

For assay [3], the target named is AMP-activated protein kinase, AMPK (Homo sapiens) (UniProt P54646+O43741+P54619+Q9UGJ0+Q9Y478+Q13131+Q9UGI9). The assay can be described thus: AMP-dependent Kinase enzyme assay. An in vitro enzyme assay that detects ADP turnover that is directly proportional to AMPK activity. This uses naive AMPK that is activated during the assay with MK-8722. Format: functional. The note with it: 30 µM.

For assay [4], the target named is Sialic acid-binding Ig-like lectin 9 (Homo sapiens) (UniProt Q9Y336). The assay can be described thus: Hs-Siglec9 ALPHAscreen SOP 20170721. To be noted: 10 µM.
Sialic acid-binding Ig-like lectin 9 (Homo sapiens), sequence (Q9Y336 whole entry): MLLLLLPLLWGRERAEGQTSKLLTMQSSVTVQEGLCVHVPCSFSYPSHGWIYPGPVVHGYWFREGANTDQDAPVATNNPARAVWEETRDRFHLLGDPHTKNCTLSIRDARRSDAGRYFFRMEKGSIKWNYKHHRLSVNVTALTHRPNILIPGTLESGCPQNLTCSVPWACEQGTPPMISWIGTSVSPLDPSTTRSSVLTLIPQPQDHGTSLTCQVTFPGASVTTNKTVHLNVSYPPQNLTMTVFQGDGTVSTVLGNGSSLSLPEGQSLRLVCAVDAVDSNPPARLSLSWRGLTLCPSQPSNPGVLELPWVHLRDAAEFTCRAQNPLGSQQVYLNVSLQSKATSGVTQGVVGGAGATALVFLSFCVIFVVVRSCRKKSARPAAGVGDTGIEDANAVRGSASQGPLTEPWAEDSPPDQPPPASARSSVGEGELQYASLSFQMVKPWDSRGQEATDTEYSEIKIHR
The test system of assay [5] is Trypanosoma cruzi. The assay can be described thus: Trypanosoma cruzi phosphomannomutase and mannose-1-phosphate guanylyltransferase assay. Format: functional. To be noted: 10 µM.
For assay [6], the target named is T2, Arginase-2, mitochondrial (Homo sapiens) (UniProt P78540).
T2 sequence (whole entry): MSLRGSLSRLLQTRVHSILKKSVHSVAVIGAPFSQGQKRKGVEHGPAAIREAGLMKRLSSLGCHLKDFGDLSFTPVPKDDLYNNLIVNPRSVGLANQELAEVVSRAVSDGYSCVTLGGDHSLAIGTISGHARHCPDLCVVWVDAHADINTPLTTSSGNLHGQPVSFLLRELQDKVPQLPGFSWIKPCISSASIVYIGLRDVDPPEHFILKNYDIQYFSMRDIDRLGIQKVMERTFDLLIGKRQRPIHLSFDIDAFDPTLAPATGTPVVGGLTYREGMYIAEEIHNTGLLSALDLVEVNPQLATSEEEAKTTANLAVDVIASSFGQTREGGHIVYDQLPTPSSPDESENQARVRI
As to the kind of experiment: in vitro enzyme assay to detect the production of urea directly proportional to the activity of Arginase II. Also: in the data most compounds retested in dose-response had high values. Format: functional. The note with it: 33.3 µM.

For assay [7], the target named is T3, Proteasome subunit beta (Trypanosoma cruzi) (UniProt O96673).
T3 sequence (whole entry): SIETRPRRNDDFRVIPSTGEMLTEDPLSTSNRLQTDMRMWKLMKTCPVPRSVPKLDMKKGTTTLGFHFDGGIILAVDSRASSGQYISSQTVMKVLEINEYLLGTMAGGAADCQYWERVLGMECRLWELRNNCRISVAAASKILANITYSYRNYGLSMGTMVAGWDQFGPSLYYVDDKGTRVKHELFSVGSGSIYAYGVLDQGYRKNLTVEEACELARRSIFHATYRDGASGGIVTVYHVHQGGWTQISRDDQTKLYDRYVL
As to the kind of experiment: Trypanosoma cruzi proteasome chymotrypsin-like activity (TcProtChymo) assay. Also: in the data most compounds retested in dose-response had high values. To be noted: 9.37 µM. Format: functional.

For assay [8], the system named is N/A. The assay can be described thus: Trypanosoma cruzi proteasome luciferase counter-screen. Format: functional. To be noted: 9.37 µM. (In general: The purpose of a counterscreen is to sort out artefacts and off-target activity.)
The species named for assay [9] is Homo sapiens. As to the kind of experiment: To identify inhibition of the IFN signalling (Jak-Stat) pathway via expression of an eGFP reporter gene under the control of an IFN-stimulated response element (ISRE) containing MxA promoter. Format: functional. To be noted: 30 µM. Background: In a reporter assay the amount or activity of a reporter protein is the signal.

Assay [10] concerns the target T4, Tyrosyl-tRNA synthetase, putative (Trypanosoma cruzi (strain CL Brener)) (UniProt Q4DSP6).
T4 sequence (whole entry): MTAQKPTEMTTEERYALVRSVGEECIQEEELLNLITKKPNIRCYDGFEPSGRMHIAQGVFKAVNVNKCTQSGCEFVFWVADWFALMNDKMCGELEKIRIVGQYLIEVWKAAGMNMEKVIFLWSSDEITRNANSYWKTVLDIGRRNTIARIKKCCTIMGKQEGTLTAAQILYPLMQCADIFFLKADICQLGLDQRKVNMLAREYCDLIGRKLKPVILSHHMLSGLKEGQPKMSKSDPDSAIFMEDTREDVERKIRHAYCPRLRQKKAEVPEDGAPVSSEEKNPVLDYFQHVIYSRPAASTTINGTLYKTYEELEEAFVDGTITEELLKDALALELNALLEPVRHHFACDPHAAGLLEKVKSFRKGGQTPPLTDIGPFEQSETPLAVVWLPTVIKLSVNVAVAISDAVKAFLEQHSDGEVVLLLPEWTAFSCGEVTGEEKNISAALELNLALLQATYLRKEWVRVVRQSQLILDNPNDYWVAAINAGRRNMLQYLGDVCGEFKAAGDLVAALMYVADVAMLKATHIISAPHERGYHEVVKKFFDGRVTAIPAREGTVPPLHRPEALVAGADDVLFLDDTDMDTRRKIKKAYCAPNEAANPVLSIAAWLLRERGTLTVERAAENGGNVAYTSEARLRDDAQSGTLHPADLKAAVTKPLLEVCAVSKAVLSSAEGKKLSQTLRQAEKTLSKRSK
The assay can be described thus: Trypanosoma cruzi tyrosyl tRNA synthetase (TcYRS) _High Tyrosine SOP. Also: in the data most compounds retested in dose-response had high values. To be noted: 30 µM. Format: functional.

In assay [11] the target is T4, Tyrosyl-tRNA synthetase, putative (Trypanosoma cruzi (strain CL Brener)). As to the kind of experiment: Trypanosoma cruzi tyrosyl tRNA synthetase (TcYRS) SOP. Format: functional. To be noted: 30 µM.
The target in assay [12] is Chromo domain-containing protein 1 (Saccharomyces cerevisiae (strain ATCC 204508 / S288c) (Baker's yeast)) (UniProt P32657). The assay can be described thus: ScCHD-1 Enzyme Inhibition Assay. Also: in the data most compounds retested in dose-response had high values. Format: functional. To be noted: 30 µM.
Chromo domain-containing protein 1 (Saccharomyces cerevisiae (strain ATCC 204508 / S288c) (Baker's yeast)), sequence (P32657 whole entry, the tested form may be a part): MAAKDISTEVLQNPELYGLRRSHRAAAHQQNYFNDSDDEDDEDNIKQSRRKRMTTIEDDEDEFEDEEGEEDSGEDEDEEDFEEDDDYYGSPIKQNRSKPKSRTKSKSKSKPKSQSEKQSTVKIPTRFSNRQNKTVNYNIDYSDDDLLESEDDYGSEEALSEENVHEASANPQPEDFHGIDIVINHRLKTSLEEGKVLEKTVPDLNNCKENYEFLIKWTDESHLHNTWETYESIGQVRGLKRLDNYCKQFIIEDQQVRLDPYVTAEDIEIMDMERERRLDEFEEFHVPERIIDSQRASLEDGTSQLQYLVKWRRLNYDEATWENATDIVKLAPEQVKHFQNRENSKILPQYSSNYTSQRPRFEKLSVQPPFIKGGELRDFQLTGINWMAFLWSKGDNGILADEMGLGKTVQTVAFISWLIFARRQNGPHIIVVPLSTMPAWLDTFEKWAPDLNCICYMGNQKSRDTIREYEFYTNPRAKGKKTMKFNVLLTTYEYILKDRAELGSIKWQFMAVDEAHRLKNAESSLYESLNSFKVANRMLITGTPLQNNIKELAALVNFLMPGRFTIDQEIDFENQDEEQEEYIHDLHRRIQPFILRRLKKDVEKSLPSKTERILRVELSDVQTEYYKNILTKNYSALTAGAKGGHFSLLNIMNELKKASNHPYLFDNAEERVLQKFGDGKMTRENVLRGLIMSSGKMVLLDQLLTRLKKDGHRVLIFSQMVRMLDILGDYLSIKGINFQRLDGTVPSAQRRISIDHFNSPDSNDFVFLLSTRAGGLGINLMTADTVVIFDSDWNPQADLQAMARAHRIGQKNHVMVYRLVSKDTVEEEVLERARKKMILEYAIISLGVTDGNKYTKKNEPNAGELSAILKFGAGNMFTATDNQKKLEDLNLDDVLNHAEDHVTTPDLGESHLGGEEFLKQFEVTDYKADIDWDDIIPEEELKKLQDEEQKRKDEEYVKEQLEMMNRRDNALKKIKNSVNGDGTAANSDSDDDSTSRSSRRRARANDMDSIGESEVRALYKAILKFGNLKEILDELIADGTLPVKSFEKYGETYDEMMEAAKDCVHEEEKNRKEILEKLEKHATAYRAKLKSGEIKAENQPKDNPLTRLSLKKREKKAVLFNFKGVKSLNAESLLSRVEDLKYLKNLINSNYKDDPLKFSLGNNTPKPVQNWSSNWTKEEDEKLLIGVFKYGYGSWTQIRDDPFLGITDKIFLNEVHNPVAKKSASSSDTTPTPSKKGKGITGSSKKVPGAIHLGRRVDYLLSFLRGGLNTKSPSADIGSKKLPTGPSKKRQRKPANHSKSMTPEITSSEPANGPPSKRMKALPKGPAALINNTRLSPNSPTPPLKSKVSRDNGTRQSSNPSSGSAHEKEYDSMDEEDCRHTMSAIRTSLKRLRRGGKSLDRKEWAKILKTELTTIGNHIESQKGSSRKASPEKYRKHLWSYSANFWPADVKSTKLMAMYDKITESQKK

Structures are written as SMILES. Values joined by “and” are separate entries in the source; they are usually repeats but may differ in a detail not shown here. Equal values may be shown once. For part of these data: Potency and affinity values are given separately.

Protein translocase subunit SecA (Escherichia coli (strain K12)), sequence (P10408 whole entry): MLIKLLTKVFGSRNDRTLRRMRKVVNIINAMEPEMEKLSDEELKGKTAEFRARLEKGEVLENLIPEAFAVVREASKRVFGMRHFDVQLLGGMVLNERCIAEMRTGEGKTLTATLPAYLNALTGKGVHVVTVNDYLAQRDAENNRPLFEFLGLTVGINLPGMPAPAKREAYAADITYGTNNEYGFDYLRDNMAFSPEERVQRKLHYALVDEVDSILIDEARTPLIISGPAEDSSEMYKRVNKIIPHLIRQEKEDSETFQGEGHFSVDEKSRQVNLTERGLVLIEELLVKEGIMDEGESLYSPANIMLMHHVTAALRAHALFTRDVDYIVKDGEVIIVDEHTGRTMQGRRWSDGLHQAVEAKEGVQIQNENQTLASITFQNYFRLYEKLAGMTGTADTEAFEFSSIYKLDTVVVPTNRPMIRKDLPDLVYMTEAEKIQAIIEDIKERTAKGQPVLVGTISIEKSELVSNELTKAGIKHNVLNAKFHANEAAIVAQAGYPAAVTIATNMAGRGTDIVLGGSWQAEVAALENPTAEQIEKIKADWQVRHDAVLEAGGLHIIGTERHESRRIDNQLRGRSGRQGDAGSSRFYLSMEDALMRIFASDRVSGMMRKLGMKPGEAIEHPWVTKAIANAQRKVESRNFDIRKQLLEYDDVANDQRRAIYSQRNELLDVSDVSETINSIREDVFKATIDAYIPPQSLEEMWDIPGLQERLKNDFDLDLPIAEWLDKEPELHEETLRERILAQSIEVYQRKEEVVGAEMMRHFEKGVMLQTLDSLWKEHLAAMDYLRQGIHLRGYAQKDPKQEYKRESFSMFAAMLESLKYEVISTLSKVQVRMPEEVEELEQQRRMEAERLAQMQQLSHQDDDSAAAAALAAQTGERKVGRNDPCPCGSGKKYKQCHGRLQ

As to `Cc1ccc(-c2nc(CN3CCC(C(=O)N(C)C)CC3)cs2)o1`, the Percent Effect in assay [1] was -3.42%; in assay [2], -1.27%; in [3], -1.3%; in assay [4] it was -4.8%; in [5] it was -0.103%; in assay [6] it was -1.94%. Besides, the Percent Effect in assay [7] was 38.5% and 41.6% and 46.1%; in [8], 21.6% and 19.9%; in assay [9], 21.9%; in assay [10], 12.5%; in [11], 22.8%; in assay [12] it was -29.5%.

On to `Cc1nc(CN2CCOC(CNc3cccnn3)C2)oc1C` (stereo unspecified), for which the Percent Effect is -1.3% in assay [1]; 0% in assay [2]; -22.1% in assay [3]; -5.8% in assay [4]; 0.283% in assay [5]; 28.9% in assay [6]. In addition, the Percent Effect in assay [7] is 30.6% and 26.7% and 36.4%; in assay [8], 11.3% and 10.2%; in assay [9], 11.3%; in [10], 2.46%; in assay [11], -8.64%; in assay [12], -0.197%.

Regarding `Cc1nc(CN2C[C@@H]3CN(C(=O)c4cccn4C)C[C@@H]3C2=O)cs1`, the Percent Effect in assay [1] was 1.08%; in assay [2], 13.5%; in [3] it was 1.31%; in assay [4], -6.65%; in assay [5], -4.2%; in assay [6], -0.955%. In addition, the Percent Effect in assay [7] was 13.3% and 13.5% and 30.8%; in assay [8], 6.13% and 6.46%; in assay [9], 11.3%; in [10], 3.24%; in [11], 15.4%; in [12], -1.02%.

Turning to `Cc1cccc(NC(=O)c2sccc2C)n1`, the Percent Effect in assay [1] was -3.25%; in assay [2] it was 23.7%; in assay [3], -0.39%; in [4], -12.7%; in [5], 3.99%; in [6], -16.6%. The Percent Effect in assay [7] is 91.2% and 92.2% and 77.2%; in [8], 69.5% and 70.4%; in assay [9], 16.1%; in assay [10], 1.06%; in [11] it was 13%; in assay [12], -7.3%.

On to `Cc1ccc(NC2CCN(C(=O)CCc3ccco3)CC2)nn1`, for which the Percent Effect in [1] was -5.56%; in [2], 2.7%; in assay [3], 6.46%; in [4], 1.2%; in assay [5], 0.836%; in assay [6], 0.554%. Further, the Percent Effect was 21.9% and 32.9% and 29.3% in [7]; -1.73% and 1.88% in assay [8]; 8.89% in [9]; 11.9% in [10]; -1.22% in assay [11]; 0.23% in assay [12].

Consider `Cc1ccc(C(=O)Nc2cn[nH]c2)cc1C`, for which the Percent Effect was found to be 0.399% in assay [1]; 18.4% in [2]; 16.7% in assay [3]; 3.99% in assay [4]; 0.188% in assay [5]; 1.15% in assay [6]. Moreover, the Percent Effect is 53% and 40.4% and 50.9% in assay [7]; 27.1% and 25% in assay [8]; 5.81% in assay [9]; 11.3% in [10]; 24.4% in [11]; -9.31% in assay [12].

With `CN1CCCC1c1ccc(C(=O)N2CCc3ccccc3C2)s1` (stereo unspecified), the Percent Effect is -3.53% in assay [1]; -16.2% in assay [2]; 2.64% in assay [3]; -7.08% in assay [4]; -3.81% in [5]; -2.73% in assay [6]. Moreover, the Percent Effect in [7] was 74.8% and 75.3% and 64.5%; in assay [8] it was 44.8% and 43.9%; in [9] it was 16.1%; in assay [10], 3.23%; in assay [11], -3.7%; in assay [12], 7.75%.

`CCOc1cc(/C=C/c2ncc(C(=O)O)s2)ccc1O`: the Percent Effect is -3.57% in [1]; 11.4% in assay [2]; 44.7% in assay [3]; 0.0396% in assay [4]; -3.38% in assay [5]; 4.95% in assay [6]. Besides, the Percent Effect is 47.2% and 46.2% and 45.3% in assay [7]; 10.5% and 16.9% in assay [8]; 7.54% in assay [9]; 4.17% in [10]; 7.59% in [11]; -20.7% in assay [12].
